# From PubChem
# In the library only some 19% were active in any assay of this set; here they are far more common.
# ELG1 DNA repair: qHTS screen for small molecules that inhibit ELG1-dependent DNA repair in human embryonic kidney (HEK293T) cells expressing luciferase-tagged ELG1 | HEK293T ELG1-luciferase reporter, luminescence, 16 h; DNA damage induced by 5-fluorouridine | AID 504467, 2011 | Potency, µM (doses to about 46.1 µM), usual class: inhibitors | 2.3% of 330,000 active; further: nearly all actives have a fitted effect of over 55% in size
#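 Luminescence from the luciferase reporter, measured 30 min after ONE-Glo reagent at room temperature, was the read-out. Beforehand, 2,000 cells per well were exposed for 16 hr at 37 °C to 5-fluorouridine together with compound or vehicle.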
# IL-1B inflam inh: qHTS for Inhibitors of Inflammasome Signaling: IL-1-beta AlphaLISA Primary Screen. THP-1 LPS/ATP IL-1B secretion, AlphaLISA, 16 h; active compounds read low. activity change, % at 57.5 µM. 4.7% of 360,000 active. AID 743279, 2014; in the data active means activity change below about -50%; inconclusive means mostly about -30% to -49%
#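 THP-1 cells pretreated 1 hr with compounds (up to 57.5 uM final), then stimulated with LPS (250 ng/mL final) plus ATP (1.25 mM final); secreted IL-1B measured by AlphaLISA after 16 hr, decreased signal indicating inhibition.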
# DT40 TDP1 no CPT: qHTS for Inhibitors of human tyrosyl-DNA phosphodiesterase 1 (TDP1): qHTS in cells in absence of CPT. DT40 Tdp1-/- hTDP1 cells, no CPT, ATP luminescence, 48 h. Potency, µM (top dose mostly 46.2 µM), actives largely listed as inhibitors. 15% of 420,000 active. AID 686978, 2013; further: nearly all actives have a fitted effect of over 55% in size
#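 No-CPT arm: Tdp1-/-;hTDP1 DT40 cells (400/well) plus compounds, incubated ≥48 hr at 37 °C. Readout CellTiter-Glo luminescence.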
# HT1080-NT tox: qHTS for induction of synthetic lethality in tumor cells producing 2HG: qHTS for the HT-1080-NT fibrosarcoma cell line. Potency, µM (titrated, usually from 46.1 µM), usual class: cytotoxic. 1.6% of 360,000 active. HT-1080-NT fibrosarcoma viability, CellTiter-Glo ATP luminescence, 48 h;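 further: NT is the 2HG producing partner of a matched IDH1 knockdown line; nearly all actives have a fitted effect of over 55% in size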
#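 Viability of the 2HG-overproducing fibrosarcoma line after 48 hours of compound exposure at 37 degrees C was determined by luminescence with CellTiter-Glo, and concentration-effect curves were then fitted and categorized.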
# DT40 TDP1 CPT: qHTS for Inhibitors of human tyrosyl-DNA phosphodiesterase 1 (TDP1): qHTS in cells in presence of CPT; chicken DT40 Tdp1-/-;hTDP1 cells + 20 nM CPT, ATP luminescence, 48 h; Potency, µM (top dose mostly 46.2 µM), most hits filed as inhibitors; 12% of 420,000 active; further: nearly all actives have a fitted effect of over 55% in size
#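 Cell growth measured by CellTiter-Glo luminescence after a minimum 48 h, 37 C compound exposure with 20 nM CPT in Tdp1-knockout DT40 cells stably expressing hTDP1, seeded 400/well; qHTS titration format.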
# HT1080 IDH1KD tx: qHTS for induction of synthetic lethality in tumor cells producing 2HG: qHTS for the HT-1080-IDH1KD cell line. HT-1080 IDH1 knockdown viability, ATP luminescence, 48 h. AID 686971, 2013. Potency, µM (top dose mostly 46.1 µM), usual class: cytotoxic. 2% of 360,000 active
#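 IDH1KD HT-1080 cells, 750/well, RPMI + 5% FBS; compound pinned after 2 h settling; 48 h, 37 °C; CellTiter-Glo luminescence; % activity normalised to DMSO and no-cell wells; curves fitted, classed by r2 and efficacy.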
# Hits are given with their value; n = inactive; u = inconclusive; x = not tested or not shown; [ ] = remark or other dose. Unless noted, the call rests on the fitted dose curve; in most records, active means well fitted curve in the direction sought with a large enough effect; inconclusive means small, poorly fitted or top-dose-only effect, or another doubt; inactive means no such curve, though single readings can be large; an effect the other way counts as inactive or inconclusive.
SMILES,ELG1 DNA repair,IL-1B inflam inh,DT40 TDP1 no CPT,HT1080-NT tox,DT40 TDP1 CPT,HT1080 IDH1KD tx
N#Cc1ccc(C23CC4(C2)[C@H](CN(CC2CCCCC2)[C@@H]4c2ccccc2)C3c2ccc(Cl)nc2)cc1 (some centres not stated),n,n,14.6µM,n,13µM,n
CC1(Cc2ccc(Cl)cc2)C(=O)Nc2c(Cl)ccc(Cl)c21 (configuration not stated),x,n,u,u,26µM,u
COc1ccc(-c2cc(C(F)F)n3ncc(C(=O)n4ccnc4C)c3n2)cc1,n,n,18µM,n,15µM,u
CCOC(=O)N/N=C/c1ccc(OCCSc2ccc(Cl)cc2)c(OC)c1,u,n,26µM,n,15µM,n
COc1ccccc1NS(=O)(=O)c1cccc(C(=O)N/N=C/c2c(CO)cnc(C)c2O)c1,u,n,u,u,u,u
O=C(CSc1ncnc2[nH]ncc12)Nc1nc(-c2ccc(F)c(F)c2)cs1,u,-68,21µM,n,13µM,n
Cc1c(O)ccc2c(CN(C)Cc3ccccc3)cc(=O)oc12,13µM,n,18.4µM,n,u,n
O=c1[nH]c2cc3c(cc2cc1CN(Cc1cccs1)Cc1nnnn1Cc1ccco1)OCCO3,u,n,16.4µM,n,14.6µM,n
COc1ccc2oc(=O)c(/C(N)=N/NC(=O)c3ccncc3)cc2c1,n,n,n,n,n,n
COc1ccccc1C(CC(=O)c1ccccc1)CC(=O)c1ccccc1,u,u,u,n,n,n
COCCn1cc(C(=O)N2CCN(C)CC2)c2c3ccccc3n(C)c2c1=O,n,n,u,n,n,n
O=C(NCc1ccccc1)C1=C[C@@H](c2ccc3c(c2)OCO3)C[C@@H](OCc2ccc(CO)cc2)O1,x,n,u,n,u,n
COc1ccccc1CN(C)C(=O)CN1CCN(CC(=O)Nc2ccccc2Cl)CC1,u,n,23.1µM,n,23.1µM,n
Cc1cccc(-c2cnc(C(O)c3ccc(-c4ccccc4)cc3)[nH]2)c1 (configuration not stated),x,n,23µM,u,23µM,u
O=C(O)CSc1nnc(NC(=O)CN2CCOCC2)s1,n,n,n,n,n,n
Oc1c(Br)cc(Br)cc1-c1nc2ccccc2s1,x,x,n,x,n,x
O=C(Oc1ccccc1)c1ccc2c(c1)C(=O)N(Cc1ccncc1)C2=O,n,n,u,n,n,n
CCOC(=O)N1CCN(S(=O)(=O)/C=C/c2ccccc2)CC1,n,n,n,n,n,n
O=C(CSc1ncn[nH]1)Nc1ccc(Cl)c(Cl)c1,n,-52,u,n,n,n
CCN(CC)C(=O)CSc1nc(N)c(C#N)c(-c2cccs2)c1C#N,u,n,n,u,n,u
COc1ccccc1CN1CC(C(=O)NCc2ncccc2C)CCC1=O (configuration not stated),n,n,n,n,n,n
CC1CCN(CCCCOc2ccc(C(C)(C)C)cc2)CC1,u,u,u,n,23µM,n
COc1cccc(C2=CC(c3ccccc3F)n3ncc(C(=O)Nc4ccc(C)cc4)c3N2)c1 (configuration not stated),x,x,16µM,x,u,x
Cc1cc(C)c(C)c(OC(=O)c2sc(Cl)nc2C)c1,u,-104,8.2µM,n,7.3µM,n
COc1ccc(C(=O)/C=C/c2ccc(OC)c(CN3CCOCC3)c2)cc1,u,-100.1,23.1µM,n,u,u
SMILES,ELG1 DNA repair,IL-1B inflam inh,DT40 TDP1 no CPT,HT1080-NT tox,DT40 TDP1 CPT,HT1080 IDH1KD tx
CCN(CC)CCCNC(=O)c1ccc2c3n(nc2c1)-c1ccc(Cl)cc1CO3,u,-60,16µM,n,u,n
CC(C)(C)C(=O)N1CCN(c2ccc(NC(=O)c3ccc4c(c3)OCCO4)cc2)CC1,16µM,-77,u,n,u,n
O=C(CS(=O)(=O)Cc1ccccc1)N1CCN(Cc2ccc3c(c2)OCO3)CC1,n,n,u,n,u,n
COc1ccccc1OCCC(=O)Nc1cccc(S(=O)(=O)N2CCOCC2)c1,n,n,n,n,n,n
O=C(NC(=S)Nc1ccc(CN2CCCCC2)cc1)c1ccco1,u,n,n,n,n,n
CS(=O)(=O)c1ccc(N)c(SSc2cc(S(C)(=O)=O)ccc2N)c1,n,-95,u,n,u,n
O=C(NCc1ccccc1)c1ccc2nc(CCc3ccccc3)oc2c1,x,x,u,x,n,x
O=C(OCCc1cc2ccccc2c(=O)o1)c1ccco1,n,n,n,n,n,n
Cc1cnc(NC(=O)NCC2CCCC(CNC(=O)Nc3ncc(C)s3)C2)s1 (configuration not stated),21µM,-98,u,u,u,u
Cc1[nH]c2ccc(C(=O)NC3CCCC3)cc2c1C,u,n,n,n[9.24 µM],n,n
